Assay results: PubChem BioAssay (EPA / NIEHS)
Calls of active or inactive are those of the source. How the source made its calls: active means hit-call score of the fitted dose curve at least 0.9, where 1 is the maximum; inactive means score below 0.9.

How the values were obtained:
Conditions in all cases: mRNA level, 48 h; actives raise or lower the signal
CYP2C9 (gene 1559) = test: LTEA_HepaRG_CYP2C9: Life Technologies and Expression Analysis (LTEA) Assay for CYP2C9 using HepaRG (AID 2283484)
Procedure, shortened: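 HepaRG, 48 h dosing, 8-pt half-log series, top 100 uM, 0.5% DMSO vehicle. Read-out: CYP2C9 transcript by TaqMan qRT-PCR, housekeeping-normalized (ACTB/GAPDH/POLR2A). Gain or loss fitted vs DMSO baseline.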

CYP2E1 (gene 1571) = test: LTEA_HepaRG_CYP2E1: Life Technologies and Expression Analysis (LTEA) Assay for CYP2E1 using HepaRG (AID 2283485)
Procedure, shortened: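 Assay uses 48 h exposure of HepaRG hepatic cells, eight concentrations to 100 uM. Expression of CYP2E1 is quantified by TaqMan qRT-PCR with ACTB, GAPDH and POLR2A normalization; curves fitted in both directions relative to vehicle.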

CYP4A11 (gene 1579) = test: LTEA_HepaRG_CYP4A11: Life Technologies and Expression Analysis (LTEA) Assay for CYP4A11 using HepaRG (AID 2283486)
Procedure, shortened: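 Differentiated HepaRG cells, serum-free induction medium, exposed 48 h in duplicate to 8-point half-log series from 100 uM in 0.5% DMSO. CYP4A11 mRNA measured by qRT-PCR, normalized to ACTB, GAPDH, POLR2A; bidirectional fit versus DMSO.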

[1] = read-out: Pro-epidermal growth factor (Homo sapiens) (UniProt P01133); test: LTEA_HepaRG_EGF: Life Technologies and Expression Analysis (LTEA) Assay for Epidermal growth factor (EGF) using HepaRG (AID 2283489)
Procedure, shortened: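 Differentiated human HepaRG cells, plated 48 h then switched to serum-free induction medium, were exposed for 48 h to test chemicals (8-point half-log series, top 100 uM, 0.5% DMSO). EGF mRNA was quantified by qRT-PCR, normalized to ACTB, GAPDH, POLR2A.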

[2] = read-out: Early growth response protein 1 (EGR1) transcription factor, EGR1 (gene 1958); test: LTEA_HepaRG_EGR1: Life Technologies and Expression Analysis (LTEA) Assay for Early growth response protein 1 (EGR1) transcription factor using HepaRG (AID 2283490)
Procedure, shortened: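 HepaRG, 48 h exposure, 8-pt half-log series from 100 uM, 0.5% DMSO vehicle; EGR1 transcript by TaqMan qRT-PCR (Fluidigm array), housekeeping-normalized; bidirectional fit relative to DMSO baseline.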

[3] = read-out: Ezrin (EZR), EZR (gene 7430); test: LTEA_HepaRG_EZR: Life Technologies and Expression Analysis (LTEA) Assay for Ezrin (EZR) using HepaRG (AID 2283491)
Procedure, shortened: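 Differentiated human HepaRG cells, 48 h after plating, were exposed in serum-free induction medium for 48 hours to eight half-log concentrations up to 100 uM in 0.5% DMSO. EZR mRNA was measured by TaqMan qRT-PCR, normalized to ACTB, GAPDH and POLR2A, and fitted bidirectionally against DMSO.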

[4] = read-out: Fatty Acid-Binding Protein 1 (FABP1), FABP1 (gene 2168); test: LTEA_HepaRG_FABP1: Life Technologies and Expression Analysis (LTEA) Assay for Fatty Acid-Binding Protein 1 (FABP1) using HepaRG (AID 2283494)
Procedure, shortened: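 qRT-PCR readout of FABP1 transcript (normalized to three housekeeping genes) after 48 h chemical exposure of HepaRG cells; eight concentrations, half-log steps, max 100 uM, 0.5% DMSO vehicle; gain or loss fitted relative to DMSO baseline.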

[5] = read-out: Glutathione S-Transferase (GSTA2), GSTA2 (gene 2939); test: LTEA_HepaRG_GSTA2: Life Technologies and Expression Analysis (LTEA) Assay for Glutathione S-Transferase (GSTA2) using HepaRG (AID 2283497)
Procedure, shortened: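 qRT-PCR readout of GSTA2 transcript, normalized to three housekeeping genes, fitted bidirectionally against 0.5% DMSO baseline. Differentiated HepaRG cells received compound for 48 h at 8 concentrations (top 100 uM, half-log steps).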

[6] = read-out: Glutamate-cysteine ligase catalytic (GCLC), GCLC (gene 2729); test: LTEA_HepaRG_GCLC: Life Technologies and Expression Analysis (LTEA) Assay for Glutamate-cysteine ligase catalytic (GCLC) using HepaRG (AID 2283498)
Procedure, shortened: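 HepaRG, 48 h exposure, 8-pt half-log series from 100 uM, 0.5% DMSO vehicle; TaqMan qRT-PCR for GCLC mRNA, housekeeping-normalized; bidirectional curve fit vs DMSO baseline.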

[7] = read-out: growth arrest and DNA damage 45 (GADD45G), GADD45G (gene 10912); test: LTEA_HepaRG_GADD45G: Life Technologies and Expression Analysis (LTEA) Assay for growth arrest and DNA damage 45 (GADD45G) using HepaRG (AID 2283499)
Procedure, shortened: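 Differentiated human HepaRG cells in serum-free induction medium were exposed for 48 h to 8 half-log concentrations up to 100 uM in 0.5% DMSO, in duplicate. GADD45G mRNA was measured by TaqMan qRT-PCR, normalised to ACTB, GAPDH and POLR2A, and fitted bidirectionally against DMSO.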

[8] = read-out: Glutamate-cysteine ligase regulatory (GCLM), GCLM (gene 2730); test: LTEA_HepaRG_GCLM: Life Technologies and Expression Analysis (LTEA) Assay for Glutamate-cysteine ligase regulatory (GCLM) using HepaRG (AID 2283500)
Procedure, shortened: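 In this multiplexed HepaRG gene-expression assay, GCLM mRNA change after 48 h treatment (8 concentrations, max 100 uM) was scored against DMSO by bidirectional curve fitting.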

[9] = read-out: Glutathione S-transferase M3 (GSTM3), GSTM3 (gene 2947); test: LTEA_HepaRG_GSTM3: Life Technologies and Expression Analysis (LTEA) Assay for Glutathione S-transferase M3 (GSTM3) using HepaRG (AID 2283501)
Procedure, shortened: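 Differentiated HepaRG cells in serum-free induction medium were exposed in duplicate for 48 h to 8 half-log concentrations up to 100 uM in 0.5% DMSO. GSTM3 mRNA was measured by TaqMan qRT-PCR, normalized to ACTB/GAPDH/POLR2A, and fitted bidirectionally versus DMSO.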

[10] = read-out: Heat shock 70 kDa protein 1 (HSPA1A), gene 3303; test: LTEA_HepaRG_HSPA1A: Life Technologies and Expression Analysis (LTEA) Assay for Heat shock 70 kDa protein 1 (HSPA1A) using HepaRG (AID 2283502)
Procedure, shortened: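 An oxidative-stress marker readout: HepaRG cells treated 48 h in duplicate with an eight-point series (highest 100 uM) had HSPA1A mRNA quantified by TaqMan qRT-PCR. Activity was fitted in both directions using 0.5% DMSO as baseline.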

[11] = read-out: Hypoxia-inducible factor 1-alpha (Homo sapiens) (UniProt Q16665); test: LTEA_HepaRG_HIF1A: Life Technologies and Expression Analysis (LTEA) Assay for Hypoxia-inducible factor 1 (HIF1A) Trancription factor using HepaRG (AID 2283503);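 further: HIF1A transcript by TaqMan qRT-PCR normalized to ACTB GAPDH and POLR2A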
Procedure, shortened: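 Gain- or loss-of-signal HIF1A mRNA changes are fitted against a DMSO baseline. HepaRG cultures receive eight concentrations, highest 100 uM, for 48 h in serum-free induction medium with 0.5% DMSO.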

[12] = read-out: Cytochrome P450 3A4 (Homo sapiens) (UniProt P08684); test: LTEA_HepaRG_CYP3A4: Life Technologies and Expression Analysis (LTEA) Assay for CYP3A4 using HepaRG (AID 2283487)
Procedure, shortened: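 Differentiated HepaRG cells in serum-free induction medium exposed in duplicate for 48 h to 8 half-log concentrations up to 100 uM in 0.5% DMSO. CYP3A4 mRNA measured by qRT-PCR normalized to ACTB, GAPDH and POLR2A; bidirectional fit versus DMSO.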

CYP3A5 (gene 1577) = test: LTEA_HepaRG_CYP3A5: Life Technologies and Expression Analysis (LTEA) Assay for CYP3A5 using HepaRG (AID 2283493)
Procedure, shortened: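 Readout was CYP3A5 mRNA by qRT-PCR. HepaRG cultures were exposed for 48 h in serum-free induction medium to chemicals at up to 100 uM, and responses were fitted in both directions relative to DMSO vehicle.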

[13] = read-out: Cytochrome P450 4A22 (Homo sapiens) (UniProt Q5TCH4); test: LTEA_HepaRG_CYP4A22: Life Technologies and Expression Analysis (LTEA) Assay for Cytochrome P450 4A22 (CYP4A22) using HepaRG (AID 2283495)
Procedure, shortened: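 qRT-PCR of CYP4A22 mRNA (Fluidigm TaqMan, normalized to three housekeeping genes) after 48 h chemical exposure of HepaRG cells; 8-point half-log series, top 100 uM, 0.5% DMSO vehicle. Bidirectional curve fitting vs DMSO baseline.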

[14] = read-out: Cytochrome P450 7A1 (Homo sapiens) (UniProt P22680); test: LTEA_HepaRG_CYP7A1: Life Technologies and Expression Analysis (LTEA) Assay for Cytochrome P450 7A1 (CYP7A1) using HepaRG (AID 2283496)
Procedure, shortened: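 Using 0.5% DMSO as vehicle and baseline, chemicals were tested in duplicate over an 8-point range from 100 uM on HepaRG cells for 48 h; qRT-PCR signals were normalised to ACTB, GAPDH and POLR2A.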

Measured: AC50

Hypoxia-inducible factor 1-alpha (Homo sapiens), sequence (Q16665 whole entry, looked up): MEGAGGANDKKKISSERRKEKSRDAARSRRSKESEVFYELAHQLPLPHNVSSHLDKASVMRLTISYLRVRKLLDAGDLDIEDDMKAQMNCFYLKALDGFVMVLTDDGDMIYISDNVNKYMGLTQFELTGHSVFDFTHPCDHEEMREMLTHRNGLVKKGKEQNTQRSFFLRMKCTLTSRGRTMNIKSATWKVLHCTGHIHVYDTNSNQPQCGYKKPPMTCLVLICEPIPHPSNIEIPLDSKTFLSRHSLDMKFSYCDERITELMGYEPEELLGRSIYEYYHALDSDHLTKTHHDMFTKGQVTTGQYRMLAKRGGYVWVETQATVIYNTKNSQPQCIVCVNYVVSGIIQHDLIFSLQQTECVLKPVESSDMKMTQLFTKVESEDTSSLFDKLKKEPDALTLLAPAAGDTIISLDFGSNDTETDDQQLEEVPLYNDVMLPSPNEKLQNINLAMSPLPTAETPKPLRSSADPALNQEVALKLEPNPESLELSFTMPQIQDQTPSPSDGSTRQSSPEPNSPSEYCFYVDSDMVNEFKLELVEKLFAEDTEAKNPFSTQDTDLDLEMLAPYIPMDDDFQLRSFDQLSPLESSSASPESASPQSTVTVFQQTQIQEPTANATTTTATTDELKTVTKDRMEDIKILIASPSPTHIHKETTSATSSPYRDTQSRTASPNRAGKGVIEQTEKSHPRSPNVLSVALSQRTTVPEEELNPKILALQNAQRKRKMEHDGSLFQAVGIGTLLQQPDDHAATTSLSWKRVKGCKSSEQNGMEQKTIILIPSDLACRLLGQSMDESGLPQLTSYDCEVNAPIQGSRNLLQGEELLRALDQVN
Cytochrome P450 3A4 (Homo sapiens), sequence (P08684 whole entry, looked up): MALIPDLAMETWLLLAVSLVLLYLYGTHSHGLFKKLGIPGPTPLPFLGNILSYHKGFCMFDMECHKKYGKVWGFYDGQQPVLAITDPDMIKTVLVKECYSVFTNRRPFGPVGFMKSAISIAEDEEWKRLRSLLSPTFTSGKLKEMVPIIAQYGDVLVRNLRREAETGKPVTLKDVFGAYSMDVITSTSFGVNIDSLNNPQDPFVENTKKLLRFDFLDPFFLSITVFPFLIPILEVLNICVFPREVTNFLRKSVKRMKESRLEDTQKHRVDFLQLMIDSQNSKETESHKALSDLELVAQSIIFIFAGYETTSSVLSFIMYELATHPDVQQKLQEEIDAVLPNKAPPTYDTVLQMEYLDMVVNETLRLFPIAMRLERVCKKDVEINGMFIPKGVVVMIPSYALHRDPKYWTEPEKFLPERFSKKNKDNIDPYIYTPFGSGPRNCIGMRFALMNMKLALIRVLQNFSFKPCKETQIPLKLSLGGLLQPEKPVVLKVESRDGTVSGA

CS(=O)(=O)c1ccc([C@@H](C[C@H]2CCC(=O)C2)C(=O)Nc2cnccn2)cc1Cl
inactive: CYP2C9 (gene 1559) | CYP2E1 (gene 1571) | CYP4A11 (gene 1579) | [2] | [3] | [4] | [5] | [7] | [11]
active: [1] 23.5 µM | [6] 1.01 µM | [8] 1.81 µM | [9] 17.6 µM | [10] 13.4 µM

CCCCCCCCCCCCCCOS(=O)(=O)O
inactive: [12] | [1] | [2] | [3] | CYP3A5 (gene 1577) | [4] | [13] | [5] | [6] | [7] | [8] | [9] | [10] | [11]
active: CYP2C9 (gene 1559) 64.4 µM | CYP2E1 (gene 1571) 42.3 µM | CYP4A11 (gene 1579) 4.9 µM | [14] 23.7 µM

CC(C)c1cccc(C(C)C)c1
inactive: CYP2C9 (gene 1559) | CYP2E1 (gene 1571) | CYP4A11 (gene 1579) | [12] | [1] | [2] | [3] | CYP3A5 (gene 1577) | [4] | [13] | [5] | [6] | [7] | [8] | [9] | [10] | [11]

Nc1nc(=S)c2[nH]cnc2[nH]1
active: CYP2C9 (gene 1559) 7.91 µM | CYP2E1 (gene 1571) 5.72 µM | CYP4A11 (gene 1579) 6.3 µM | [12] 27.6 µM | [2] 7.2 µM | [3] 0.586 µM | [4] 9.73 µM | [13] 7.06 µM | [5] 7.68 µM | [6] 15.3 µM
inactive: [1] | CYP3A5 (gene 1577) | [7] | [8] | [9] | [11]
